What all share (experiment): DAPPL (digital affinity profiling via proximity ligation, sequencing); 10 mM Tris-HCl pH 7.5, 50 mM NaCl, 1 mM DTT, 4% glycerol, room temperature, 30 min; GST-TFs on glutathione beads, 16-mer random dsDNA library, 0.1% formaldehyde crosslink after washing; high values mean tight binding
One assay deals with T1, FLI1 (Homo sapiens, UniProt Q01543 1-452).
T1 sequence: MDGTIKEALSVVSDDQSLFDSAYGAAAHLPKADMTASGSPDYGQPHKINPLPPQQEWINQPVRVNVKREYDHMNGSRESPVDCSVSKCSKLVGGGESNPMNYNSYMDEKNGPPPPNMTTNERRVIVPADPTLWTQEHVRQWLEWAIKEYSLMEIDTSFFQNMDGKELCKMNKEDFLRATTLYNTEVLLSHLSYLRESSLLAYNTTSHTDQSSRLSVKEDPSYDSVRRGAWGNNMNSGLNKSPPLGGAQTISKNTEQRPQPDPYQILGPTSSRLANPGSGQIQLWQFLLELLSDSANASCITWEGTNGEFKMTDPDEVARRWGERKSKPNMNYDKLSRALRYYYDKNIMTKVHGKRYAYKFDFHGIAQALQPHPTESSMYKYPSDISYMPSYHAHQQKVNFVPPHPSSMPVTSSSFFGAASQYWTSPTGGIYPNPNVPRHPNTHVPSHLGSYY
Particulars: protein: recombinant; tags: N-terminal GST; dsDNA, one strand shown. A digest of the protocol: (§1)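 Pools of DNA-barcoded human transcription factors, expressed in yeast as GST fusions on glutathione beads and combined with a tag-only sample, were incubated with 200 nmole of a 16-mer random double-stranded DNA library. Incubation took 30 min at room temperature in Tris/NaCl/DTT/glycerol buffer and was followed by washing, 0.1% formaldehyde crosslinking, proximity ligation (BsaI/T4 ligase, 1 h, 37 °C), PCR amplification and sequencing on an Illumina NextSeq500. Binding signal is the ratio of a hexamer's read frequency for a factor to its frequency for the tag-only sample.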

A further assay has as its target T2, ELK1 (Homo sapiens, UniProt P19419 1-428).
T2 sequence: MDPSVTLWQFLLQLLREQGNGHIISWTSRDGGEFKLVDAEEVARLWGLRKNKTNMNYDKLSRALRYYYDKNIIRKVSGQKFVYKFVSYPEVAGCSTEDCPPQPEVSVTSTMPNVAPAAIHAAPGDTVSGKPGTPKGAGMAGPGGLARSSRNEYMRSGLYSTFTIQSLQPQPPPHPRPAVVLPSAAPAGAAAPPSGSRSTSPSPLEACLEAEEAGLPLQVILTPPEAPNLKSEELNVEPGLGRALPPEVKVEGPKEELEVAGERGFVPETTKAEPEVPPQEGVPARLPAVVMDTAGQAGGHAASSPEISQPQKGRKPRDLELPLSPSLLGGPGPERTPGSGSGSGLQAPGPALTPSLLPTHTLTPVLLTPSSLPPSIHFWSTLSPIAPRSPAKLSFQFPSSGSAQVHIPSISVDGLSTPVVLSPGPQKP
The settings on record: protein: recombinant; tags: N-terminal GST; dsDNA, one strand shown. A digest of the protocol: as §1

For another assay, the target named is T3, GABPA (Homo sapiens, UniProt Q06546 1-454).
T3 sequence: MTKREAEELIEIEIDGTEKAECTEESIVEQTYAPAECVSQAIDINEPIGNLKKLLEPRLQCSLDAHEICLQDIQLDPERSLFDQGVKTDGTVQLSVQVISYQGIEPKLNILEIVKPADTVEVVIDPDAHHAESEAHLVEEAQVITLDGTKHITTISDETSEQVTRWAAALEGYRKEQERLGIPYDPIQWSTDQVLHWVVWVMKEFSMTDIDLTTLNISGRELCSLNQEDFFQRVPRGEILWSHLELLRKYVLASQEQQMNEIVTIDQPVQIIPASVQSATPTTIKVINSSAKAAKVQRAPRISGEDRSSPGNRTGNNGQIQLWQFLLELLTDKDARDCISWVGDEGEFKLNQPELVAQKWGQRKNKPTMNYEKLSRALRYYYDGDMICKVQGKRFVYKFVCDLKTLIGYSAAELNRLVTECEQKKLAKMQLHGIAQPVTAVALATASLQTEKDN
Particulars: protein: recombinant; tags: N-terminal GST; dsDNA, one strand shown. A digest of the protocol: as §1

The next assay concerns the target T4, ERG (Homo sapiens, UniProt P11308 1-479).
T4 sequence: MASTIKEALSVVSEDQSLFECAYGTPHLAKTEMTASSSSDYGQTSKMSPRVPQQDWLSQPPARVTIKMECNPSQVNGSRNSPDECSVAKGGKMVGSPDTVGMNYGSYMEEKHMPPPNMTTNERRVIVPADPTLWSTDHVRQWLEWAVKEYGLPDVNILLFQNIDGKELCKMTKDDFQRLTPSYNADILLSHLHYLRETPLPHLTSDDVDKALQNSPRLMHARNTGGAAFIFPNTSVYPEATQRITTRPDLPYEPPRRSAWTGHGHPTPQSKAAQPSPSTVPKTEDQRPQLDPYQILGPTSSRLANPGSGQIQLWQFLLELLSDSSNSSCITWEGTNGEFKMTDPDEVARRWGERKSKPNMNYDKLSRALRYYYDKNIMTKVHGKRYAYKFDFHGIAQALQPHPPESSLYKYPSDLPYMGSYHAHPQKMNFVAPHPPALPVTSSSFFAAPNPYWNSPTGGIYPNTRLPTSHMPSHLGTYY
Particulars: protein: recombinant; tags: N-terminal GST; dsDNA, one strand shown. A digest of the protocol:
as §1

The next assay addresses ELF1 (Homo sapiens, UniProt P32519 1-619). Particulars: protein: recombinant; tags: N-terminal GST; dsDNA, one strand shown. A digest of the protocol:
as §1

A further assay deals with T5, EHF (Homo sapiens, UniProt Q9NZC4 1-300).
T5 sequence: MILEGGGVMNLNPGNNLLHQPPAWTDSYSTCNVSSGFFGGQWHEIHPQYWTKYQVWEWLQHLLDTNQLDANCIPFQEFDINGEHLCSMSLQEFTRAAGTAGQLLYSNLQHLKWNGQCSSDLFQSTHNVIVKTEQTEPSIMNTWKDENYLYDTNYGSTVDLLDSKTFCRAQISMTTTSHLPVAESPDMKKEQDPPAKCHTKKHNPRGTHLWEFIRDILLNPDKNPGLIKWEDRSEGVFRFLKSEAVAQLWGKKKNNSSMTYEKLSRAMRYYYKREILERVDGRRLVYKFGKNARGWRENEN
The settings on record: protein: recombinant; tags: N-terminal GST; dsDNA, one strand shown. A digest of the protocol:
as §1

For another assay, the target named is SPI1 (Homo sapiens, UniProt P17947 1-270). Particulars: protein: recombinant; tags: N-terminal GST; dsDNA, one strand shown. A digest of the protocol: as §1
The target of the next assay is SPIB (Homo sapiens, UniProt Q01892 1-262). Particulars: protein: recombinant; tags: N-terminal GST; dsDNA, one strand shown. A digest of the protocol: as §1
A further assay concerns the target T6, FEV (Homo sapiens, UniProt Q99581 1-238).
T6 sequence: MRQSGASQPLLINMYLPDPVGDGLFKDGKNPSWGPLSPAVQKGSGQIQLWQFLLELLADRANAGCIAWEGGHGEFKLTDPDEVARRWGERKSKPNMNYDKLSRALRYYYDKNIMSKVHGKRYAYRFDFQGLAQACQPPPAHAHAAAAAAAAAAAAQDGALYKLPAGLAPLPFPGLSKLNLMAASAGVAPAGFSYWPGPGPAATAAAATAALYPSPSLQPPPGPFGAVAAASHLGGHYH
Particulars: protein: recombinant; tags: N-terminal GST; dsDNA, one strand shown. A digest of the protocol:
as §1

In a further assay the target is ETV5 (Homo sapiens, UniProt P41161 1-510). The settings on record: protein: recombinant; tags: N-terminal GST; dsDNA, one strand shown. A digest of the protocol:
as §1

Another assay addresses HSF1 (Homo sapiens, UniProt Q00613 1-529). The settings on record: protein: recombinant; tags: N-terminal GST; chain copies: 3; dsDNA, one strand shown. A digest of the protocol:
as §1

Another assay deals with T7, SPIC (Homo sapiens, UniProt Q8N5J4 1-248).
T7 sequence: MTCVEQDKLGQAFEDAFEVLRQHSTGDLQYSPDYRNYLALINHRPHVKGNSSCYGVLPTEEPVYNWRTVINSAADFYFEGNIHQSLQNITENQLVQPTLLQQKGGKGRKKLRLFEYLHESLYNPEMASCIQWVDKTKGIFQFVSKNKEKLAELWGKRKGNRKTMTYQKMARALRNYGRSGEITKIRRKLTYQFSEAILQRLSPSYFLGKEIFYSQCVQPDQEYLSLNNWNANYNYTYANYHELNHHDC
Particulars: protein: recombinant; tags: N-terminal GST; dsDNA, one strand shown. A digest of the protocol:
as §1

For the next assay, the target named is ELF4 (Homo sapiens, UniProt Q99607 1-663). Particulars: protein: recombinant; tags: N-terminal GST; dsDNA, one strand shown. A digest of the protocol: as §1
The target in a further assay is T8, ELK4 (Homo sapiens, UniProt P28324-2 1-405).
T8 sequence: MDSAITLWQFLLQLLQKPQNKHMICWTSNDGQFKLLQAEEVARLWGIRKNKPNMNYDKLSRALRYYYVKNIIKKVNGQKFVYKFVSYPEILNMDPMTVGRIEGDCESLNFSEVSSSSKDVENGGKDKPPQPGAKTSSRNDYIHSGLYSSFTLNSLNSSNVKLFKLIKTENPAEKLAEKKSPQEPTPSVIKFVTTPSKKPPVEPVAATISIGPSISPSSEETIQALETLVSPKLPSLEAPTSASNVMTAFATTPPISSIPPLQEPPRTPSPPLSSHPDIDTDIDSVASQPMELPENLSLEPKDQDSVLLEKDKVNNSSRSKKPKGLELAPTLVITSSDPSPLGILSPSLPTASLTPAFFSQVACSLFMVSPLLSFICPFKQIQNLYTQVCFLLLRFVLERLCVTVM
Particulars: protein: recombinant; tags: N-terminal GST; dsDNA, one strand shown. A digest of the protocol: as §1

The target of the next assay is T9, ETV2 (Homo sapiens, UniProt O00321 1-342).
T9 sequence: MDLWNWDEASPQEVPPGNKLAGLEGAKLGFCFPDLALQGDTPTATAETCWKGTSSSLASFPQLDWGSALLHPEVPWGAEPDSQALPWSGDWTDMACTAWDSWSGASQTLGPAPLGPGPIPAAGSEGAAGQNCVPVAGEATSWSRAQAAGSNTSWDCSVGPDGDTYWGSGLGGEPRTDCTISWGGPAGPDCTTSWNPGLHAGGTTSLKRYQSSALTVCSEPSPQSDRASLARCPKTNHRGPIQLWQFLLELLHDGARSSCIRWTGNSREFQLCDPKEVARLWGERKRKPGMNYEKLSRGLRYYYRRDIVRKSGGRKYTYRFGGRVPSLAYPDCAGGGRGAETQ
Particulars: protein: recombinant; tags: N-terminal GST; dsDNA, one strand shown. A digest of the protocol:
as §1

Another assay concerns the target T10, ELF3 (Homo sapiens, UniProt P78545 1-371).
T10 sequence: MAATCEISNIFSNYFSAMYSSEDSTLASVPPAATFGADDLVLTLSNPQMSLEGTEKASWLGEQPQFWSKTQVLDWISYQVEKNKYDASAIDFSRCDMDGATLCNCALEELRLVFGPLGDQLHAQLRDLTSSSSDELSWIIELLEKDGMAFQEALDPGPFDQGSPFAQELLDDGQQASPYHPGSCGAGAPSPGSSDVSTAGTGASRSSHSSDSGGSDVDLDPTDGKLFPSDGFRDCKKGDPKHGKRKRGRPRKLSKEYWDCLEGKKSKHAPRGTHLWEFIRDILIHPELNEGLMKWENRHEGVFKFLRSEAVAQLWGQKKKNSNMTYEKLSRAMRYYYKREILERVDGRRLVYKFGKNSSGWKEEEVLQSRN
Particulars: protein: recombinant; tags: N-terminal GST; dsDNA, one strand shown. A digest of the protocol: as §1

For another assay, the target named is CRX (Homo sapiens, UniProt O43186 1-299). The settings on record: protein: recombinant; tags: N-terminal GST; dsDNA, one strand shown. A digest of the protocol:
as §1

Another assay concerns the target ETV1 (Homo sapiens, UniProt P50549 1-477). The settings on record: protein: recombinant; tags: N-terminal GST; dsDNA, one strand shown. A digest of the protocol:
as §1

ELF4, sequence (Q99607 whole entry): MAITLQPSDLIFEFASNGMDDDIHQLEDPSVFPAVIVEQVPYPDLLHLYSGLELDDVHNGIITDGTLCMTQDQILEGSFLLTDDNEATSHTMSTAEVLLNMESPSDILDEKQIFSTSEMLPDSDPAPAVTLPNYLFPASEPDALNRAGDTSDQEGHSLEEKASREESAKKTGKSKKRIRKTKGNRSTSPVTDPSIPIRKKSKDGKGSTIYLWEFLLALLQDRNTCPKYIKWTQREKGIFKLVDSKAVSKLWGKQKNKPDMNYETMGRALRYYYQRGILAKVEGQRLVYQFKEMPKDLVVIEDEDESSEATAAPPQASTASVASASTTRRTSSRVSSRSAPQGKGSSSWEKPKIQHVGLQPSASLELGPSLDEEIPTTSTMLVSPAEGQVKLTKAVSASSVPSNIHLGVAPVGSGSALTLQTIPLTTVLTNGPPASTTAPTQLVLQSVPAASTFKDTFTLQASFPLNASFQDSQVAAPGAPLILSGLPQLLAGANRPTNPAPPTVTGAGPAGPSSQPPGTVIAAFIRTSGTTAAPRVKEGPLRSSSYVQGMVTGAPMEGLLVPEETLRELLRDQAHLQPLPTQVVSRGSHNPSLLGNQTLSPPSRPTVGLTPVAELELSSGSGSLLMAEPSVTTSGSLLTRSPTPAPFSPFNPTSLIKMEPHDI
ETV1, sequence (P50549 whole entry): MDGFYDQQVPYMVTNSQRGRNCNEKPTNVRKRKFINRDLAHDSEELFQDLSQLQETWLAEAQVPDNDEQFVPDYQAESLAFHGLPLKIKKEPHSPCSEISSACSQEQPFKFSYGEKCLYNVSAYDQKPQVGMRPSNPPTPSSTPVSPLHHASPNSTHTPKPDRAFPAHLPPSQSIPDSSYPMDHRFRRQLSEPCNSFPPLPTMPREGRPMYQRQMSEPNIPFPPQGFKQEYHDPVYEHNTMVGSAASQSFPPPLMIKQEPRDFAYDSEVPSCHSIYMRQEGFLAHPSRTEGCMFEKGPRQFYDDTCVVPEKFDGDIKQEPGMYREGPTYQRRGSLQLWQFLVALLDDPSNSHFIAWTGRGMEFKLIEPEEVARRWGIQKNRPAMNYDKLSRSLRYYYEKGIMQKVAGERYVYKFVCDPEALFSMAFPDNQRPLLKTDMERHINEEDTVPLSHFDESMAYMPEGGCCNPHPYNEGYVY
ELF1, sequence (P32519 whole entry): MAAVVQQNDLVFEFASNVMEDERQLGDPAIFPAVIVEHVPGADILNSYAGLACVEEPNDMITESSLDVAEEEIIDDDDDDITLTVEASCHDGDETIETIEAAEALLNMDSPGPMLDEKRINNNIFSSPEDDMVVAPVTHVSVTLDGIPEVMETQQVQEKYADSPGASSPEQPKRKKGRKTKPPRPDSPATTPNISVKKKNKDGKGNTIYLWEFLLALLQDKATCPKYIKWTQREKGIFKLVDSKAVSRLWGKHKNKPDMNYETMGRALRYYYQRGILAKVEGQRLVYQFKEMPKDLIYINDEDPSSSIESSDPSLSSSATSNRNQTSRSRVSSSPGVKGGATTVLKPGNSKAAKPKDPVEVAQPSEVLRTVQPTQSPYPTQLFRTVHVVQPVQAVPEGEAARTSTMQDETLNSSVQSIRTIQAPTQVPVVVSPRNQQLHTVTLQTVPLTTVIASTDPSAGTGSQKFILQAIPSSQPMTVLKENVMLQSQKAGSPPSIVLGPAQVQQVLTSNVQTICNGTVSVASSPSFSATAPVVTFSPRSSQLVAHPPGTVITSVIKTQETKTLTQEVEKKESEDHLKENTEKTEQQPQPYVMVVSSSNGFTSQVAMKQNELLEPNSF
CRX, sequence (O43186 whole entry): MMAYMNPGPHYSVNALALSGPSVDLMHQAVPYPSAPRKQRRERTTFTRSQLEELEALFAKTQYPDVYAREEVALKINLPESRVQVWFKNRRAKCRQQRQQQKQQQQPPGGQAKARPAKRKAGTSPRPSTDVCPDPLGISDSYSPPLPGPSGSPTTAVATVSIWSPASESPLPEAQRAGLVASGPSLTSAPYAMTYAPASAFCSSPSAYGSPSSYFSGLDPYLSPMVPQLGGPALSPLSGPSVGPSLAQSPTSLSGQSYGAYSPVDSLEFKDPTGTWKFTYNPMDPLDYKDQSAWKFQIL
ETV5, sequence (P41161 whole entry): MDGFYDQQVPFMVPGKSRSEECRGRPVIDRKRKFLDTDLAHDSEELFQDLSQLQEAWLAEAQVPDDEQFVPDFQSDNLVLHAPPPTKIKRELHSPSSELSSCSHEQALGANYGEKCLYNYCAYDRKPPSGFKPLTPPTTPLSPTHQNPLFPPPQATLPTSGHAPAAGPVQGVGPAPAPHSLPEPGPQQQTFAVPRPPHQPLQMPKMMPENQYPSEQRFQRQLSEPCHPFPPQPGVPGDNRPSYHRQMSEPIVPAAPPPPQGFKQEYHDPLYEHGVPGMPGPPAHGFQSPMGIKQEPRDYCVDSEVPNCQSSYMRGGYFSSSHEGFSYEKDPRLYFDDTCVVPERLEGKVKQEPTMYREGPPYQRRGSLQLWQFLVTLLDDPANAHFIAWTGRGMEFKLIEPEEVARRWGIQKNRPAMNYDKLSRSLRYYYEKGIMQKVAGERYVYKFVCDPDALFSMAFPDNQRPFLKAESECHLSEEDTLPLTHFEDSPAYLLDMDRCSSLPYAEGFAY
SPIB, sequence (Q01892 whole entry): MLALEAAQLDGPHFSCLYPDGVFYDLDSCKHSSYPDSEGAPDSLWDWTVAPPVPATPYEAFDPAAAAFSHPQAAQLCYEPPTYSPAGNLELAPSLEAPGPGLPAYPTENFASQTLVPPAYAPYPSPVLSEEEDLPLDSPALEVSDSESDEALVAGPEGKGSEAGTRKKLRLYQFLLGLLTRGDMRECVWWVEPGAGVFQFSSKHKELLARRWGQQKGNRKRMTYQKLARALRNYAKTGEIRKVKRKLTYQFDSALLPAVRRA
HSF1, sequence (Q00613 whole entry): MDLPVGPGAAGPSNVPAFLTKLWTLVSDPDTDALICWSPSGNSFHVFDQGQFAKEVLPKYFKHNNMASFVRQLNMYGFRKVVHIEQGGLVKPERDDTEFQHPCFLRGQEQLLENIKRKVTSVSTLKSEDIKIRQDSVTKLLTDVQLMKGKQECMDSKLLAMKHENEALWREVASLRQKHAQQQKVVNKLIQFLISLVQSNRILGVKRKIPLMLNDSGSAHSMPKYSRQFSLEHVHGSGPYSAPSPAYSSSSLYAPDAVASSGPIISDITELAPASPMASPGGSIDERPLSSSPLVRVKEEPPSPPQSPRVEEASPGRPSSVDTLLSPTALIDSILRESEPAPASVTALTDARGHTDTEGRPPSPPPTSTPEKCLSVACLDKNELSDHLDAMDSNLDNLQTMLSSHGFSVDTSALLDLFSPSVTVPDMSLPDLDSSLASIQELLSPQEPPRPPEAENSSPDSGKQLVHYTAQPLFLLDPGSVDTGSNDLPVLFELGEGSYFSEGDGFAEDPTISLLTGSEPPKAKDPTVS

Consider TATGCC, for which the binding signal is 1.11 fold enrichment (6-mer frequency, TF over GST control) with FLI1; 1.27 fold enrichment (6-mer frequency, TF over GST control) with ELK1; 1.21 fold enrichment (6-mer frequency, TF over GST control) with GABPA; 1.17 fold enrichment (6-mer frequency, TF over GST control) in the assay with ERG; 1.2 fold enrichment (6-mer frequency, TF over GST control) in the assay with ELF1; 1.18 fold enrichment (6-mer frequency, TF over GST control) in the assay with EHF. In addition, the binding signal is 1.11 fold enrichment (6-mer frequency, TF over GST control) with SPI1; 1.26 fold enrichment (6-mer frequency, TF over GST control) in the assay with SPIB; 1.13 fold enrichment (6-mer frequency, TF over GST control) with FEV; 1.18 fold enrichment (6-mer frequency, TF over GST control) in the assay with ETV5; 1.06 fold enrichment (6-mer frequency, TF over GST control) with HSF1; 1.28 fold enrichment (6-mer frequency, TF over GST control) with SPIC. Also, the binding signal with ELF4 is 1.15 fold enrichment (6-mer frequency, TF over GST control); in the assay with ELK4, 1.17 fold enrichment (6-mer frequency, TF over GST control); in the assay with ETV2 it was 1.05 fold enrichment (6-mer frequency, TF over GST control); in the assay with ELF3, 1.01 fold enrichment (6-mer frequency, TF over GST control); with CRX it was 1.18 fold enrichment (6-mer frequency, TF over GST control); with ETV1 it was 1.28 fold enrichment (6-mer frequency, TF over GST control).

On to TATGTG, for which the binding signal was 1 fold enrichment (6-mer frequency, TF over GST control) with FLI1; 1.08 fold enrichment (6-mer frequency, TF over GST control) with ELK1; 1.05 fold enrichment (6-mer frequency, TF over GST control) with GABPA; 1.06 fold enrichment (6-mer frequency, TF over GST control) with ERG; 1.06 fold enrichment (6-mer frequency, TF over GST control) in the assay with ELF1; 1.07 fold enrichment (6-mer frequency, TF over GST control) in the assay with EHF. Also, the binding signal is 1.05 fold enrichment (6-mer frequency, TF over GST control) in the assay with SPIB; 1.08 fold enrichment (6-mer frequency, TF over GST control) with FEV; 1.13 fold enrichment (6-mer frequency, TF over GST control) in the assay with ETV5; 1.01 fold enrichment (6-mer frequency, TF over GST control) with HSF1; 1.22 fold enrichment (6-mer frequency, TF over GST control) in the assay with SPIC; 1.13 fold enrichment (6-mer frequency, TF over GST control) in the assay with ELF4. For the same sequence, the binding signal with ELK4 was 1.17 fold enrichment (6-mer frequency, TF over GST control); with ETV2 it was 1.06 fold enrichment (6-mer frequency, TF over GST control); with ELF3 it was 1.16 fold enrichment (6-mer frequency, TF over GST control); with CRX it was 1.09 fold enrichment (6-mer frequency, TF over GST control); with ETV1, 1.08 fold enrichment (6-mer frequency, TF over GST control).
